From PubChem
A selection: hits, their analogues and other compounds. The true share with any hit is near 4%.
GDH-TPI inh – inhibits GDH-TPI coupling enzymes, artifact for Mtb FBA screen. GDH-TPI coupled enzyme counterscreen, NADH absorbance. inhibition, % at 4.8 µM. actives 1.2% (n = 360,000); in the data active = inhibition above about 30%;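 note: 0% = DMSO wells and 100% = wells lacking the enzyme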
UGM FP inh – Mtb UDP-galactopyranose mutase inhibition | P9WIQ1 | purified UGM, fluorescence polarization probe displacement | inhibition, % at 10 µM | actives 0.06% (n = 320,000) | AID 504406; in the data active = inhibition above about 10%, passing the limit was not always enough; inconclusive = no clear call, values can overlap the other calls
Mtb betalactam – beta-lactam sensitization of Mtb H37Rv; inhibition, % at 25 µM; M. tuberculosis H37Rv growth with meropenem, percent inhibition; actives 0.27% (n = 330,000); call rule not given here;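 note: growth measured after seven days incubation then overnight dye step; 0% = bacteria only wells and 100% = bacteria with antibiotic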
Rv3671c protease – inhibitors of M. tuberculosis serine protease Rv3671c; actives 0.048% (n = 320,000); inhibition, % at 5.96 µM; P9WHR9; in the data active = inhibition above about 38%;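 note: extracellular domain of Rv3671c used as enzyme; 0% = enzyme with DMSO and 100% = no enzyme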
Mtb FBA inh – inhibitors of M. tuberculosis fructose-bisphosphate aldolase. P9WQA3. purified M. tuberculosis FBA, fluorescence read-out. inhibition, % at 1 µM. AID 588726. actives 2.3% (n = 360,000); in the data active = inhibition above about 27%;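 note: 0% = vehicle and 100% = reference inhibitor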
RecA splice inh – blocks M. tuberculosis RecA intein splicing. P9WHJ3. cell-free RecA intein splicing, fluorescence. inhibition, % (no concentration beside the values). actives 0.75% (n = 290,000); in the data active = inhibition above about 30%; inconclusive = no clear call, values can overlap the other calls;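 note: 0% = vehicle wells and 100% = reference inhibitor control wells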
* marks the source's active call; other numbers are inactive results; i = inactive; ? = inconclusive; nt = no result given; + = active, no number.

SMILES	GDH-TPI inh	UGM FP inh	Mtb betalactam	Rv3671c protease	Mtb FBA inh	RecA splice inh
COc1ccccc1-c1cc(C(F)(F)F)nc(S(=O)(=O)CCCC(=O)O)n1	9	4	?	-5	1	24
Cc1ccc(N(CC(=O)N2CCCCCC2)S(C)(=O)=O)cc1	-1	nt	nt	nt	-1	nt
CN(Cc1ccccc1)C(=O)c1ccc2nc([C@@H]3O[C@H](CO)[C@H](O)[C@H](O)[C@H]3O)[nH]c2c1	13	nt	nt	nt	-1	nt
O=C1c2ccccc2-c2nccnc21	-6	0	-10	-4	20	21
Cc1ccc(C2NC(=O)NC(O)(C(F)(F)F)C2C(=O)c2ccccc2)o1 (stereo not given)	21	0	12	-7	5	-1
Cc1ccc(/C=N/NC(=O)c2c(C)nc3ccc(Br)cn23)cc1	12	1	-7	4	-2	0
O=C(Oc1cc2oc(=O)c3c(c2cc1Cl)CCCC3)c1ccco1	15	0	36	-4	+	-17
Fc1ccc(N2N=C(c3cccs3)CC2c2ccccc2)cc1 (stereo not given)	6	1	10	7	26	-75
O=C(N/N=C/c1ccc(O)cc1)c1cccc(N/N=C/c2ccc(O)cc2)c1	37*	1	39	-1	-1	1
CC(=O)Nc1ccc(/C=C(\C#N)S(=O)(=O)c2ccc(C)cc2)cc1	9	4	-4	-4	0	nt
COc1cc2nc(N3CCN(C(=O)C4CCCO4)CC3)nc(N)c2cc1OC (stereo not given)	13	-2	-6	3	112*	-2
CCCCCCSC1=C(C#N)C(=O)NC2(CCCCC2)S1	13	4	2	-3	-6	5
CC(C)(C)c1ccc(/C=C2/SC(N3CCCC3)=NC2=O)cc1	37*	-1	29	1	-1	17
COc1ccc(/C=C2\SC(=O)N(CCNC(=O)CCS(=O)(=O)c3ccc(C)cc3)C2=O)cc1	33*	3	2	-8	3	1
Cc1cc(S(=O)(=O)N2CCC3(CC2)OCCN3S(=O)(=O)c2cccs2)ccc1F	3	0	-6	4	0	5
COCCCNc1oc(-c2ccccc2Cl)nc1C#N	16	0	2	6	8	-1
CC(C)Oc1cc2oc(=O)c3c(c2cc1Cl)CCC3	9	-1	-4	2	5	-1
Cc1cc(C(=O)NCCN2CCCCC2C)n(-c2ccccc2)n1 (stereo not given)	-2	3	3	-7	7	-4
CCOC(=O)CNC(=O)c1ccccc1	5	2	-13	-8	-2	-3
CCOCCCn1c(=NC(C)=O)c(C#N)cc2c(=O)n3ccccc3nc21	24	3	-6	2	+	i
COC(=O)C(C)Oc1ccc(-c2nccc(-c3ccc(F)cc3)n2)cc1 (stereo not given)	-7	1	100	-5	2	10
COC(=O)[C@H](Cc1ccccc1)NC(=O)NCCc1ccccc1F	6	0	-9	1	0	1
O=S(=O)(Nc1c(S(=O)(=O)c2ccccc2)c2nc3ccccc3nc2n1C1CCCCC1)c1ccccc1	9	0	-2	-59	4	-21
CC(C)=CC(=O)Nc1ccc(Cl)cc1	-10	0	9	-1	-2	-1
O=C(O)c1ccc(N/N=C/C=C/c2ccc([N+](=O)[O-])o2)cc1	31*	-2	100	-14	-26	6
SMILES	GDH-TPI inh	UGM FP inh	Mtb betalactam	Rv3671c protease	Mtb FBA inh	RecA splice inh
O=c1ccc2cc(O)c(O)cc2o1	9	6	0	5	115*	-155
Cc1ccccc1NC(=O)C(C)Sc1nnc(-c2ccncc2)n1CC1CCCO1 (stereo not given)	3	-1	3	-2	4	0
CCC(=O)/C=C1/Sc2ccccc2N1CC	39*	0	2	-3	0	0
CCOC(=O)N1CCC(Nc2c(-c3ccc(C)cc3)c(=O)c2=O)CC1	36*	-1	-6	-1	-3	-2
O=C(c1cccc([N+](=O)[O-])c1)c1ccc2[nH]c(=O)[nH]c2c1	14	0	9	0	-3	nt
O=c1oc2c(CN3CCN(CCO)CC3)c(O)ccc2cc1-c1ccccn1	18	-3	6	11	+	i
COc1ccc2cc3cc(C(=O)NCCN4CCN(Cc5ccccc5)CC4)oc3nc2c1	20	1	70	-1	+	-2
Cc1c(CCC(=O)NCCCN2CCCC2=O)c(=O)oc2cc(O)ccc12	19	4	-2	0	+	-54
CN(C)CCCn1c(N)c(S(=O)(=O)c2ccccc2)c2nc3ccccc3nc21	20	1	-13	-1	113*	11
CC1(C)Cc2c(sc3[nH]c(=S)n(Cc4ccco4)c(=O)c23)CO1	37*	-1	5	-1	-4	0
C=CCSC1=NC(=O)/C(=C/c2cccs2)S1	28	1	-1	0	-1	nt
CN(C)c1ccc(C(=O)Nc2ccc(S(=O)(=O)Nc3nccs3)cc2)cc1	38*	1	1	-46	4	0
CCc1nc2ccc(C(=O)Nc3ccc(NC(C)=O)cc3)cn2c1N(CCC(C)C)CCN(C)C	-2	nt	nt	nt	-3	nt
CN(CC(=O)Nc1cccc(C(F)(F)F)c1)C1=NS(=O)(=O)c2ccccc21	3	0	-4	0	6	nt
COc1cccc(/C=N/NC(=S)Nc2cccc(C(=O)O)c2)c1	15	0	3	-3	3	nt
COc1ccc(NC(=O)CSc2nc3sc4c(c3c(=O)n2-c2ccc(OC)cc2)CCN(C)C4)cc1	35*	2	10	-17	2	7
Cc1cnnn1-c1ccc(C(=O)CCl)cc1	1	-2	-5	-8	1	52*
COc1ccc(/C=C(/NC(=O)c2ccc(Br)o2)C(=O)Nc2cccc(C(=O)O)c2)cc1	34*	nt	nt	nt	3	nt
NS(=O)(=O)c1ccc(-c2ccc(/C=N/NC(=O)c3ccc([N+](=O)[O-])cc3)o2)cc1	62*	1	31	-3	5	-3
O=C(/C=C/c1ccco1)NC(=S)Nc1ccccc1	40*	-1	5	1	-2	3
CCN(CC(=O)NCc1cccs1)C(=O)/C=C/c1cccc(Cl)c1Cl	-1	4	-13	-8	-3	-1
COCCCNC(=O)/C(=C\c1cccn1C)NC(=O)c1cccs1	34*	nt	6	2	3	-2
COc1ccccc1CCN=C(N)NS(=O)(=O)c1ccc(C)cc1	5	1	-9	-6	-1	2
Cc1oc2c(CN(C)C)c(O)ccc2c(=O)c1-c1cscn1	26	-1	4	6	66*	-5
